Data on 68 molecules can be found in ChEMBL document CHEMBL4513216, “Probing the Open Global Health Chemical Diversity Library for Multistage-Active Starting Points for Next-Generation Antimalarials” (ACS Infect Dis, 2020).

In all, about 65,000 compounds went through this assay and about 2,100 (3.2%) showed an effect of 50% or more. The median lay at about -52%. Shown is part of a subset that was picked to be rich in strong results.

For this experiment, the system named is Plasmodium falciparum. Put plainly: Screen against P. falciparum Asexual Blood Stage (ABS), at 5uM. It counts as functional, Dd2. Particulars: tested at 5 uM.
With `CNc1nc(C2CCCN2C(C)=O)nc2c1CN(C1CCCC1)CC2` (stereo not drawn), the INHIBITION is on record as -71.7%.

For `COc1ccc(C2=Nn3c(CCN)nnc3-c3ccccc3C2)cc1`, the INHIBITION is recorded as 32.1%.

On to `COCC(=O)N1CCC2(CC1)CN(c1ccccn1)CCO2`, for which the INHIBITION is on record as -89.8%.

Regarding `CCCc1nc(N2CCCN(c3ncccn3)CC2)c2cnn(C)c2n1`, the INHIBITION came to -2.15%.

Turning to `c1cncc(COCc2n[nH]c3c2CN(Cc2ccco2)C3)c1`, the INHIBITION is reported as -89.3%.

On to `O=C(c1ccc(Cl)cc1)N1CCn2c(nn(-c3cccc(Cl)c3)c2=O)C1`, for which the INHIBITION is -1.25%.

`CN(C)C(C(=O)N1CC(Oc2ccccc2F)C1)c1ccc(F)cc1` (stereo not drawn): the INHIBITION came to 64%.

`Cc1ncnc(N2CCCN(c3nc4ccccc4s3)CC2)c1C`: the INHIBITION is listed as -442%.

As for `O=C(CCN1CCCC1c1cccc2c1OCCO2)N1CCOCC1` (stereo not drawn), the INHIBITION is -24.9%.

`c1cc(CNCC2OCCc3cn(CC4CC4)nc32)cs1` (stereo not drawn): the INHIBITION was 47%.

As to `Cc1cc(C[C@@H]2CCC[C@H]2NCc2ccccc2C)on1`, the INHIBITION amounted to 65.1%.

As for `Cn1cnc2c1C(COCc1ccccc1)N(Cc1cccnc1)CC2` (stereo not drawn), the INHIBITION was 36.7%.

As to `CCc1nc(CC(=O)N2CCn3c(nnc3C(F)(F)F)C2)cs1`, the INHIBITION amounted to -206%.

`Cc1oc(C)c(C(=O)NCc2ccccc2CN(C)C)c1C`: the INHIBITION came to 57.3%.

`Cc1cccc(C(C(=O)N(C)Cc2ccco2)N(C)C)c1` (stereo not drawn): the INHIBITION is reported as 66.7%.

As to `c1cncc(CN2CC[C@@H]3[C@@H]2CCN3Cc2ccc3c(c2)OCO3)c1`, the INHIBITION is recorded as 59.5%.

For `CN(C)CCN1CCO[C@H]2CN(Cc3cnn(C)c3)C[C@H]21`, the INHIBITION is -88.4%.

In the case of `Cn1cc(CNCCc2nccs2)c(-c2cccnc2)n1`, the INHIBITION was found to be 1.56%.

Consider `CC(C)NC(=O)[C@H]1C[C@@H]2[C@@H](C1)OCCN2Cc1cccs1`, for which the INHIBITION was -20.5%.

`Cc1noc(CN2CCOC(CN(C)C)C2)n1` (stereo not drawn): the INHIBITION was -84.3%.

Turning to `CC(Cn1ccnc1)NC(=O)NCCc1cccnc1` (stereo not drawn), the INHIBITION was 30.9%.

On to `Cc1ccc(S(=O)(=O)N2CCCCC(N3CCN(C)CC3)C2)cc1F` (stereo not drawn), for which the INHIBITION is listed as 39.6%.

With `CC(=O)N1[C@H](Cn2cncn2)C[C@@H]2CN(Cc3ccncc3)CC[C@@H]21`, the INHIBITION was -149%.

With `CCC(=O)c1ccc(Br)cc1NN1c2cc(Br)ccc2C(=O)C1(C)OC` (stereo not drawn), the INHIBITION is 43.1%.

On to `CC(=O)Cn1c(C)cc(=O)c2cc(F)ccc21`, for which the INHIBITION is -152%.

For `COC(=O)NCC(=O)NC(c1ccc(Cl)cc1)C(F)(F)F` (stereo not drawn), the INHIBITION was 38%.

As for `Cc1cccc(C)c1OCC(C)Nc1nc(N)nc2c1CCNC2` (stereo not drawn), the INHIBITION amounted to 67%.

Consider `Cc1ccc(CN2CCS(=O)(=O)C(C)(C)C2)cc1C`, for which the INHIBITION is -98.2%.

Regarding `CCC(CN1CCCCC1)NC(=O)C1(c2ccc(F)cc2)CC1` (stereo not drawn), the INHIBITION came out at 70%.

On to `CN1CCCN(c2ccc(F)cc2CNC(=O)c2ccsc2)CC1`, for which the INHIBITION came out at 59.9%.

For `CSc1nccc(N2CCC3(CCCN(Cc4cccc(C)c4)C3)C2)n1` (stereo not drawn), the INHIBITION was 27.2%.

For `CN(C)C(=O)N1CC2(CCNCC2)c2cc(Cl)ccc21`, the INHIBITION was 25.5%.

`COc1ccc(NS(=O)(=O)C=c2[nH]c(=O)n3cccc3c2=O)cc1Cl`: the INHIBITION is -76.2%.

Turning to `NCC1CN(c2nc(-c3ccccc3)nc3c2CCNCC3)CCO1` (stereo not drawn), the INHIBITION is on record as 69.5%.

For the molecule `Fc1cc(Oc2ccc(C(F)(F)F)cn2)cc(F)c1CN1CCCC1`, the INHIBITION is 24.4%.

Take `O=C(O)CC(CC(=O)NCCc1ccsc1)c1cccs1` (stereo not drawn): the INHIBITION is -112%.

As to `CC(C)c1nc(CN2CCCCC2Cn2cncn2)cs1` (stereo not drawn), the INHIBITION is listed as -30.9%.

Turning to `Cc1ccc(S(=O)(=O)c2ncccc2CN2CCN(C)CC2)cc1`, the INHIBITION was 24.6%.

As for `COCCN(C)C(=O)Nc1ccc2c(ccn2CCOC)c1`, the INHIBITION was determined as -178%.

For the molecule `O=C(NCc1cc[nH]n1)NCC(c1ccc(F)cc1)N1CCOCC1` (stereo not drawn), the INHIBITION is on record as -39%.

Take `CCOc1nc2cnccc2n(CC(=O)NCc2ccc(C)cc2)c1=O`: the INHIBITION is reported as -10.3%.

As for `CN(C)C1Cc2ccccc2N(S(=O)(=O)c2ccc(C#N)cc2)C1` (stereo not drawn), the INHIBITION is 49.9%.

With `COc1ccc(-n2cccn2)c(CN2CCC3(CCNCC3)C2)c1`, the INHIBITION was 31.9%.

With `Cn1ccnc1CN1CCC2(CC1)CN(Cc1cccnc1)C(=O)CO2`, the INHIBITION is given as -38.8%.

With `CC(C)(CO)CCCNC(=O)NC1(c2cccc(F)c2)CC1`, the INHIBITION is -79.4%.

Consider `COc1cccc(CC(=O)N2CCCC2c2nc(C)c(C)c(O)n2)c1` (stereo not drawn), for which the INHIBITION is listed as -102%.

Take `Cc1cc(C2CCCN(CCC(=O)N3CCc4ccccc43)C2)n[nH]1` (stereo not drawn): the INHIBITION amounted to 62.9%.

Turning to `CC1=N[C@@]2(CC[C@@H]3CN(C(=O)NCc4cccc(F)c4)C[C@@H]32)C(=O)N1`, the INHIBITION is on record as -94.6%.

In the case of `Cc1cc(CN2CCOC(Cn3nc(C)cc3C)C2)on1` (stereo not drawn), the INHIBITION is 46.7%.

As to `CC(C)n1c(C2CCCN(CC(N)=O)C2)nc2ccccc21` (stereo not drawn), the INHIBITION was -23.5%.

Take `c1ccc(COC[C@H]2CC[C@H]3[C@H](CCN3Cc3ccccn3)O2)nc1`: the INHIBITION is on record as -2.2%.

Regarding `O=C(NCc1cnn2cccnc12)c1cccc(CC2CCNCC2)c1`, the INHIBITION is 66.1%.

Regarding `Cc1cc(C)n(C2CN(CC(O)COc3ccc(F)cc3)C2)n1` (stereo not drawn), the INHIBITION is -18.8%.

`Cc1nc(CN2CCN(C(=O)NC(C)c3cccnc3)CC2)cs1` (stereo not drawn): the INHIBITION amounted to 56.3%.

Consider `CN(C)CCN(C)S(=O)(=O)Cc1ccc(Br)cc1`, for which the INHIBITION was found to be 63.7%.

Consider `CC1CCC(n2cc3nc(N)[nH]cc-3c2=O)CC1` (stereo not drawn), for which the INHIBITION is listed as -68.9%.

Turning to `COc1cccc(-c2cccc(CN3C[C@H]4CC[C@@H](C3)N(C)C4=O)c2)c1`, the INHIBITION is reported as 13.1%.

Turning to `COc1ccc(F)c(CN2CC(=O)N(c3ccccc3C)CC2C)c1` (stereo not drawn), the INHIBITION is 9.59%.

Consider `CC(C)C(NC(N)=O)C(=O)NCc1ccc(N2CCCC2)nc1` (stereo not drawn), for which the INHIBITION came to -34.4%.

In the case of `CC(C)N(C)Cc1cnc2n1CCN(Cc1cccc(C#N)c1)C2`, the INHIBITION is 10.6%.

For `Cc1oc(-c2ccsc2)nc1CN1CCCC(c2ccnn2C)C1` (stereo not drawn), the INHIBITION was determined as -72.5%.

For the molecule `CN(C)CCN1C(=O)CCC12CCN(Cc1cccs1)CC2`, the INHIBITION turned out to be 58.2%.

On to `CN1CCN(C2CCN(Cc3nnc(C(C)(C)C)o3)CC2)C1=O`, for which the INHIBITION came to -117%.

Take `COC1CCCN(Cc2cc(O)c3cc(C)cc(C)c3n2)C1` (stereo not drawn): the INHIBITION is listed as -88.5%.

Take `CC(C)c1nc(C2CCCN2Cc2nnc(C3CCC3)o2)no1` (stereo not drawn): the INHIBITION stood at 53.5%.

As to `CC(CN1CCCC1=O)NC(=O)c1ccc(C(F)(F)F)[nH]c1=O` (stereo not drawn), the INHIBITION was -73.3%.

With `CC1CCCN1C1CCN(C(=O)c2cccc(F)c2)CC1` (stereo not drawn), the INHIBITION was -14.6%.

For the molecule `Cc1ncnc2c1CCN(S(=O)(=O)C1CC1)CC2`, the INHIBITION was -47.1%.
